According to PubChem BioAssay (NCATS):
Records with an inconclusive call do not appear. Calls of active or inactive are those of the source. Calls come from the whole dose curve; as a rule, active = well fitted inhibition curve with a large enough effect; inconclusive = small, poorly fitted or top-dose-only effect; inactive = flat fitted curve, though single readings scatter. *1 amine or outer side, *2 acyl side, *3 side chain or, on linkers, in order; H or OH if unused. Where a SMILES comes first, the peptide text is derived from it. Bridges are numbered along the chain shown (N, C = ends). [ ]: non-standard residue; d: D form. The star is where a group is joined. ξ: configuration not given here. ξhTyr(3S-OH,4S-OH,3'-OSO3H) = NC(C(=O)O)[C@H](O)[C@@H](O)c1ccc(O)c(OS(=O)(=O)O)c1; Orn(4R-OH,5R-OH) = O=C([C@H](C[C@@H](O)[C@@H](O)N[*:3])N[*:1])[*:2]; X2 = CCCCCOc1ccc(-c2cc(-c3ccc(C(=O)*)cc3)no2)cc1; X3 = C[C@H]1CN([*:1])C(C(=O)[*:2])[C@H]1O; ξGln(3R-OH) = NC(=O)C[C@@H](O)C(N)C(=O)O; ξPro(4R-OH) = O=C(O)C1C[C@@H](O)CN1; ξThr(3R) = C[C@@H](O)C(N)C(=O)O

Columns and labels:
Assay in all cases: Cytotoxic Profiling of Annotated Libraries Using Quantitative High-Throughput Screening (AID 1296008); note: nearly all actives have a fitted effect of over 60% in size
Conditions in all cases: Five cell lines viability, CellTiter-Glo ATP luminescence, 48-72 h; max response: active compounds read low
[1] = test system: CRL-7250
Method in brief: (§1)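 Cells exposed to compounds for 48 or 72 hr at 37 degrees Celsius. Viability read as ATP-coupled luminescence with CellTiter-Glo after 10 min at room temperature.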

[2] = test system: HEK293
Method in brief: as §1

[3] = test system: HaCat
Method in brief: as §1

[4] = test system: KB-3-1
Method in brief: as §1

[5] = test system: NIH3T3
Method in brief: as §1

Measured: max response
% is set by controls: 0 for no effect and ±100 for the full control effect.

CCC(C)/C=C(C)/C=C/C1=CC2=C(Cl)C(=O)C(C)(OC(C)=O)C(=O)C2=CN1CCCCC(N)C(=O)O (stereo not given)
inactive: [1] -2.74% | [2] 3.25% | [3] | [4] | [5] 3.52%

CCCCCOc1ccc(-c2cc(-c3ccc(C(=O)N[C@H]4C[C@@H](O)[C@@H](O)NC(=O)C5[C@@H](O)[C@@H](C)CN5C(=O)C([C@H](O)CC(N)=O)NC(=O)C([C@H](O)[C@@H](O)c5ccc(O)c(OS(=O)(=O)O)c5)NC(=O)C5C[C@@H](O)CN5C(=O)C([C@@H](C)O)NC4=O)cc3)no2)cc1 (stereo partly drawn) (X2-[Orn(4R-OH,5R-OH)][ξThr(3R)][ξPro(4R-OH)][ξhTyr(3S-OH,4S-OH,3'-OSO3H)][ξGln(3R-OH)][X3]; lactam 1-C)
inactive: [1] | [2] -7.85% | [3] | [4] | [5] 3.77%

Cc1c(NC(=O)N2CCOCC2)ccc2c1c1ccccc1n2C(C)C
inactive: [1] | [2] -7.57% | [3] | [4] 3.33% | [5] -1.53%

Cc1onc(-c2ccccc2Cl)c1C(=O)N(C)c1ccc(Cl)cc1
inactive: [1] | [2] -12.8% | [3] | [4] 4.59% | [5]

Cc1ncc([N+](=O)[O-])n1C[C@H](O)CN1CCOCC1
inactive: [1] | [2] 2.87% | [3] | [4] | [5] -3.55%

CC1(O)CC(O)C2C(C(=O)O)=COC(OC3OC(CO)C(O)C(O)C3OC(=O)/C=C/c3ccc(O)cc3)C21 (stereo not given)
inactive: [1] 2.15% | [2] 1.1% | [3] | [4] 6.91% | [5]

NC1Nc2ccccc2C1(N)CC1NC(=O)C(Cc2ccccc2)NC(=O)C(Cc2ccccc2)NC1=O (stereo not given)
inactive: [1] -1.59% | [2] -40.7% | [3] | [4] 2.51% | [5] 1.33%

O=C(O)c1cc(C(F)(F)F)ccc1N1CC[C@H](OCc2ccccn2)C1
inactive: [1] | [2] -6.22% | [3] | [4] 6.78% | [5]

O=C(CC1CC(c2ccc(F)cc2F)=NO1)N1CCOCC1 (stereo not given)
inactive: [1] -1.82% | [2] 4.11% | [3] | [4] -13.2% | [5] -0.0344%

O=C(c1ccc(Cl)c([N+](=O)[O-])c1)N1CCN(c2ccccc2F)CC1
inactive: [1] -5.45% | [2] 0.0452% | [3] | [4] | [5]

CC(=O)O[C@@H]1[C@@H](O)[C@H](C)O[C@@H](O[C@H]2[C@@H]3C=CO[C@@H](O[C@@H]4O[C@H](CO)[C@@H](O)[C@H](O)[C@H]4OC(C)=O)[C@@H]3[C@@]3(CO)O[C@@H]23)[C@@H]1OC(=O)/C=C/c1ccc(O)cc1
inactive: [1] 0.704% | [2] 2.14% | [3] | [4] | [5]

On1ncc(C2CCNCC2)c1-c1cccc(-c2ccccc2)c1
inactive: [1] | [2] -1.77% | [3] | [4] 8.99% | [5] 1.04%

CCCCCOC(=O)Nc1nc(=O)n(C2O[C@H](C)[C@@H](O)[C@H]2O)cc1F (stereo not given in full)
inactive: [1] | [2] -11.1% | [3] -6.73% | [4] | [5]

O=C(O)Cc1cn([C@@H]2O[C@H](CO)[C@@H](O)[C@H](O)[C@H]2O[C@@H]2O[C@H](CO)[C@@H](O)[C@H](O)[C@H]2O)c2ccccc12
inactive: [1] -3.23% | [2] 2.13% | [3] | [4] 4.7% | [5]

C[C@]12CC/C(=N\OCC(=O)O)C=C1CC[C@@H]1[C@@H]2[C@@H](O)C[C@@]2(C)[C@H]1CC[C@]2(O)C(=O)CO
inactive: [1] -6.4% | [2] | [3] 2.89% | [4] | [5] -9.49%

CN(C)c1ccc(C2O[C@@H](c3ccccc3)C[C@H](c3ccccc3)O2)cc1 (stereo not given in full)
inactive: [1] | [2] -10.1% | [3] | [4] | [5] 4.55%

CC(=O)NC1C(OC2CCC3(C)C(CCC4(C)C3CC=C3C5CC(C)(C)CCC5(C(=O)O)C(O)CC34C)C2(C)C)OC(CO)C(O)C1O (stereo not given)
inactive: [1] -37.4% | [2] -25.2% | [3] | [4] 0.467% | [5]

C[C@@H]1CC2OC(=O)C3=C2C(CCC3O)[C@@]12C[C@@H](c1ccoc1)OC2=O (stereo not given in full)
inactive: [1] -0.741% | [2] 2.79% | [3] | [4] | [5]

COc1cc(-c2ccc(O)cc2)c(OC)c(O)c1C1=CC(=O)OC1CC(=O)O (stereo not given)
inactive: [1] 2.67% | [2] 1.87% | [3] | [4] -5.37% | [5]

C[C@H]1[C@H](C)CC[C@]2(C(=O)O)CC[C@]3(C(=O)O)C(=CCC4[C@@]5(C)CC[C@H](O[C@@H]6O[C@@H](C)[C@H](O)[C@@H](O)[C@H]6O)C(C)(C)C5CC[C@]43C)[C@H]12 (stereo not given in full)
inactive: [1] | [2] -0.583% | [3] | [4] -0.753% | [5] 4.82%

OC[C@@]1(O)CO[C@@H](OC[C@H]2O[C@@H](Oc3ccccc3)[C@H](O)[C@@H](O)[C@@H]2O)[C@@H]1O
inactive: [1] | [2] -6.8% | [3] | [4] 0.107% | [5]

C[C@@H]1CC[C@]2(C(=O)O)CC[C@]3(C)C(=CCC4[C@@]5(C)C[C@@H](O)[C@H](O)[C@@](C)(CO)C5CC[C@]43C)C2[C@H]1C (stereo not given in full)
inactive: [1] -10.8% | [2] 4.76% | [3] | [4] 3.75% | [5]

O=C(C1OC1/C=C/c1ccc2c(c1)OCO2)N1CCCCC1 (stereo not given)
inactive: [1] 3.99% | [2] -7.74% | [3] | [4] 5.97% | [5] -1.01%

COc1cc(C(CO)C(OC2OC(CO)C(O)C(O)C2O)c2ccc(O)c(OC)c2)ccc1O (stereo not given)
inactive: [1] | [2] -2.64% | [3] | [4] 3.11% | [5]

CC(C)c1ccc2c(c1)[C@H](O)CC1[C@@](C)(C(=O)O)CCC[C@]21C (stereo not given in full)
inactive: [1] -0.592% | [2] -18.5% | [3] -16.8% | [4] -0.988% | [5]

C/C=C(\C)C(=O)OC1C(C)C2(O)C3C=C(C)C(=O)C3CC(CO)=CC2C2C(C)(C)C12OC(C)=O (stereo not given)
inactive: [1] -31.4% | [2] -25.8% | [3] 4.78% | [4] 2.42% | [5]

CCOc1nc2c(N)ncnc2n1CC
inactive: [1] | [2] 3.9% | [3] | [4] 5.09% | [5] 3.41%

CN(C)C(=O)C(O)C(Cc1ccccc1)NC(=O)c1cc2cc(Cl)ccc2[nH]1 (stereo not given)
inactive: [1] | [2] | [3] -1.1% | [4] 5.45% | [5] -2.44%

COc1ccc(C(=O)NCc2cc(C(C)C)no2)cc1OC1CCN(C)CC1
inactive: [1] -1.84% | [2] -4.29% | [3] 4.96% | [4] -1.9% | [5]

CC1(C)C(=O)CCC2(C)C1C(O)C=C1COC(=O)C12O (stereo not given)
inactive: [1] -15.2% | [2] -3.58% | [3] | [4] 7.63% | [5] -3.93%

C=C1CCC2[C@](C)(CCC[C@]2(C)C(=O)O)[C@H]1CC/C(C)=C/C(=O)OC (stereo not given in full)
inactive: [1] -5.17% | [2] -8.16% | [3] | [4] | [5] 0.39%

C=C[C@@](C)(CCC=C(C)C)O[C@@H]1O[C@H](CO[C@@H]2OC[C@H](O)[C@H](O)[C@H]2O)[C@@H](O)[C@H](O)[C@H]1O
inactive: [1] | [2] | [3] 0.544% | [4] | [5] 4.46%

C=C(C(=O)O)[C@@H]1CC[C@H](C)[C@@H]2CC(=O)C(C)=C2C1
inactive: [1] | [2] 3.15% | [3] -2.91% | [4] 3.54% | [5]

CC1=C(CC/C(C)=C/C(=O)O)[C@@]2(C)CCCC(C)(C)C2CC1=O (stereo not given in full)
inactive: [1] -7.55% | [2] -5.92% | [3] | [4] | [5]

CC/C=C\CC1C(CC(=O)O)CCC1OC1OC(CO)C(O)C(O)C1O (stereo not given)
inactive: [1] | [2] 0.263% | [3] | [4] 8.15% | [5]

CC1=C(CO)C2(C)CCCC(C)(C)C2C(O)C1O (stereo not given)
inactive: [1] -6.52% | [2] -5.93% | [3] | [4] | [5]

C/C=C(/C)C(=O)OC1C(OC(C)=O)C23C(O)OC4(CCC5C6(C)CCC(OC7OC(C(=O)O)C(O)C(OC8OC(CO)C(O)C(O)C8OC8OC(C)C(O)C(O)C8OC8OCC(O)C(O)C8O)C7OC7OC(CO)C(O)C(O)C7O)C(C)(C)C6CCC5(C)C4(C)CC2OC(C)=O)C3CC1(C)C (stereo not given)
inactive: [1] 1.39% | [2] | [3] 1.22% | [4] 4.58% | [5] -12.1%

C=C1CCC2C(C)(C(=O)OC)CCCC2(C)C1CCC1=CCOC1=O (stereo not given)
inactive: [1] 3.38% | [2] 2.4% | [3] 1% | [4] | [5]

Cc1occc(=O)c1O[C@@H]1O[C@H](COC(=O)CC(C)(O)CC(=O)O)[C@@H](O)[C@H](O)[C@H]1O (stereo not given in full)
inactive: [1] | [2] -5.53% | [3] | [4] | [5]

Cc1ccccc1-n1nc(-c2c(-c3ccc(F)cc3)nn3c2NC[C@@H](CO)C3)ccc1=O
inactive: [1] 1.82% | [2] -7.72% | [3] | [4] 1.64% | [5]

COc1ccc(CC(=O)NCc2ccccc2-c2ccccc2C(=O)NCCc2cccnc2)cc1
inactive: [1] -3.16% | [2] -0.81% | [3] | [4] -4.64% | [5]
